PubChem BioAssay (EPA / NIEHS)
Results filed as inconclusive are left out. Active and inactive are the calls of the source. The calls were made as follows, unless noted: active = hit-call score of the fitted dose curve at least 0.9, where 1 is the maximum; inactive = score below 0.9.

How the values were obtained:
[1] = TOX21_p53_BLA_p2_viability: Viability Assessment in the Tox21 HCT-116 p53 Agonism Beta-lactamase Assay, Phase 2 (AID 2283591; active = hit-call score of the fitted dose curve at least 0.9, where 1 is the maximum;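 also: compound exposure lasted 16 h at 37 °C; actives lower the ATP signal meaning cytotoxicity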)
Summary of the method: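 HCT-116 p53-bla cells (4000/well) rested 5 h at 37C, then received compounds in DMSO (217-fold dilution) for 16 h at 37C, 5% CO2. After the CCF4 read, CellTiter-Glo was added; ATP luminescence was read after 30 min at room temperature.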

[2] = target: Cellular tumor antigen p53 (Homo sapiens) (UniProt P04637); test: TOX21_p53_BLA_p2_ratio: Tox21 HCT-116 p53 Agonism Beta-lactamase Assay, Ratio, Phase 2 (AID 2283592; active = hit-call score of the fitted dose curve at least 0.9, where 1 is the maximum)
Chain of Cellular tumor antigen p53 (Homo sapiens) (P04637 whole entry, looked up): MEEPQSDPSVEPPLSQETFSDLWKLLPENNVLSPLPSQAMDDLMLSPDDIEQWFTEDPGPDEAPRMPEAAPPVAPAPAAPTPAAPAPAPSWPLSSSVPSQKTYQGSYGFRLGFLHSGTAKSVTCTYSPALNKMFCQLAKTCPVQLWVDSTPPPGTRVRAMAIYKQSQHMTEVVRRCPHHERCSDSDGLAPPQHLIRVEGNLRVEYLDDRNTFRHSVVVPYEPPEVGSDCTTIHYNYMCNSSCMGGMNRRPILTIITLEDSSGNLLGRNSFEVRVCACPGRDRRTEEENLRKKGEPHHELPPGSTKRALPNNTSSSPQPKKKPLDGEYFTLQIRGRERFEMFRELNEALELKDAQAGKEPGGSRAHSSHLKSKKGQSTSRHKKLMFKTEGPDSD
Summary of the method: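 First, HCT116 reporter cells settle for 5 h at 37C. Next, DMSO compound solutions are pinned in (217-fold dilution) and left 16 h. Finally, CCF4-AM substrate is loaded 2 h at room temperature and the 460/530 nm ratio read.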

[3] = TOX21_p53_BLA_p3_viability: Viability Assessment in the Tox21 HCT-116 p53 Agonism Beta-lactamase Assay, Phase 3 (AID 2283593; active = hit-call score of the fitted dose curve at least 0.9, where 1 is the maximum;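 also: cells exposed to compound for 16 h before reading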)
Summary of the method: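 HCT-116 cells (4000/well) rested 5 h at 37C, then got DMSO compounds by pin tool (217-fold dilution) for 16 h at 37C, 5% CO2. After the bla read, CellTiter-Glo was added and luminescence read at 30 min, room temperature.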

[4] = target: Cellular tumor antigen p53 (Homo sapiens) (UniProt P04637); test: TOX21_p53_BLA_p3_ratio: Tox21 HCT-116 p53 Agonism Beta-lactamase Assay, Ratio, Phase 3 (AID 2283596; active = hit-call score of the fitted dose curve at least 0.9, where 1 is the maximum)
Summary of the method: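 Cells were seeded at 4000/well, rested 5 h at 37C, then dosed with DMSO compound solutions (217-fold dilution) for 16 h. CCF4-AM substrate was loaded for 2 h at room temperature, and the 460/530 nm emission ratio was fitted for gain of signal versus DMSO.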

[5] = TOX21_p53_BLA_p4_viability: Viability Assessment in the Tox21 HCT-116 p53 Agonism Beta-lactamase Assay, Phase 4 (AID 2283597; active = hit-call score of the fitted dose curve at least 0.9, where 1 is the maximum;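 also: hits lower the luminescence signal meaning cytotoxicity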)
Summary of the method: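 4000 HCT116 cells per well; 5 h attachment; compounds from DMSO, 217-fold dilution; 16 h at 37C. Then CCF4-AM, 2 h RT, followed by CellTiter-Glo, 30 min RT, luminescence. Decrease = cytotoxicity.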

[6] = target: Cellular tumor antigen p53 (Homo sapiens) (UniProt P04637); test: TOX21_p53_BLA_p4_ratio: Tox21 HCT-116 p53 Agonism Beta-lactamase Assay, Ratio, Phase 4 (AID 2283601; active = hit-call score of the fitted dose curve at least 0.9, where 1 is the maximum)
Summary of the method: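 HCT116 cells carrying an inducible beta-lactamase reporter were plated at 4000 cells/well, rested 5 h, then exposed to compounds in DMSO (217-fold dilution) for 16 h at 37C. CCF4-AM substrate was loaded 2 h at room temperature; 460/530 nm emission ratio scored gain-of-signal versus DMSO.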

[7] = CCTE_Shafer_MEA_dev_firing_rate_mean: CCTE's Neural Network Formation Assay for Mean Firing Rate, Shafer Lab (AID 2284031)
Summary of the method: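 Extracellular spike frequency, AUC over DIV 5–12 recordings, in rat cortical neuron MEA cultures dosed from plating; loss direction vs DMSO.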

[8] = CCTE_Shafer_MEA_dev_per_burst_spike_percent: CCTE's Neural Network Formation Assay for Percent of Spikes in a Burst, Shafer Lab (AID 2284032)
Summary of the method: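 Value is trapezoidal AUC over recordings on days 5, 7, 9 and 12 of the well-mean fraction of spikes falling in single-electrode bursts; rat cortical cultures exposed continuously from plating, treatment renewed DIV 5 and 9, fitted downward against DMSO.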

[9] = CCTE_Shafer_MEA_dev_active_electrodes_number: CCTE's Neural Network Formation Assay for Number of Active Electrodes, Shafer Lab (AID 2284040; active = hit-call score of the fitted dose curve at least 0.9, where 1 is the maximum)
Summary of the method: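 Developing rat cortical networks on MEAs, exposed DIV 0–12. Value is the AUC of active-electrode counts (≥5 spikes/min) from days 5, 7, 9, 12, relative to DMSO.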

[10] = CCTE_Shafer_MEA_dev_burst_rate: CCTE's Neural Network Formation Assay for Burst Rate, Shafer Lab (AID 2284042)
Summary of the method: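 Rat primary cortical cultures on PEI/laminin MEA; compound from plating, re-dosed at DIV 5, 9 media change. Single-electrode bursts/recording length, well mean of active electrodes; AUC over DIV 5–12 recordings; loss-of-signal vs DMSO.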

[11] = CCTE_Shafer_MEA_dev_per_burst_interspike_interval: CCTE's Neural Network Formation Assay for Burst Interspike Interval, Shafer Lab (AID 2284044)
Summary of the method: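 Primary rat cortical neurons on 48-well MEA plates, exposed from day 0 through day 12, treatment renewed at DIV 5 and 9. Within-burst interspike interval recorded days 5, 7, 9, 12, well-averaged, summarised as AUC; negative fit versus DMSO.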

[12] = CCTE_Shafer_MEA_dev_burst_duration_mean: CCTE's Neural Network Formation Assay for Mean Burst Duration, Shafer Lab (AID 2284045)
Summary of the method: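 Network-formation assay in primary rat cortical neurons; treatment spans twelve days of development. Mean burst duration per well is integrated by trapezoidal AUC and fitted in the loss-of-signal direction against DMSO baseline.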

[13] = CCTE_Shafer_MEA_dev_interburst_interval_mean: CCTE's Neural Network Formation Assay for Mean Interburst Interval, Shafer Lab (AID 2284046);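 also: well-mean interburst interval of bursting electrodes as AUC over four recording days; curve fitted for decrease in interburst interval relative to DMSO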
Summary of the method: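 Rat cortical neurons, 1.5 x 10^5 cells/well, 48-well MEA; compound from day 0 through DIV 12, media and treatment renewed DIV 5/9. Recordings DIV 5, 7, 9, 12; well-mean interburst interval → trapezoidal AUC, loss direction vs DMSO.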

[14] = CCTE_Shafer_MEA_dev_inter_network_spike_interval_mean: CCTE's Neural Network Formation Assay for Mean Inter-network Spike Interval, Shafer Lab (AID 2284047)
Summary of the method: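 Primary rat cortical neurons on PEI-coated 48-well MEAs (16 electrodes/well) were exposed from plating day 0 to DIV 12, with dosing renewed at DIV 5 and 9. Recordings at DIV 5, 7, 9, 12 were collapsed by trapezoidal AUC, loss-of-signal fit vs DMSO.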

[15] = CCTE_Shafer_MEA_dev_network_spike_number: CCTE's Neural Network Formation Assay for Number of Network Spikes, Shafer Lab (AID 2284048);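 also: synchronized bursts across electrodes counted on days 5 7 9 12 and integrated as AUC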
Summary of the method: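 Extracellular recordings from 16-electrode wells track network formation in rat cortical cultures under continuous treatment from plating. The endpoint is network spike number, expressed as AUC across DIV 5–12 relative to DMSO vehicle.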

[16] = CCTE_Shafer_MEA_dev_network_spike_peak: CCTE's Neural Network Formation Assay for Mean Number of Electrodes in Network Spike, Shafer Lab (AID 2284049)
Summary of the method: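 Continuous 12-day exposure of rat cortical cultures, starting at plating, on MEA plates. Endpoint: electrodes participating in network-spike peaks, AUC across DIV 5–12, DMSO as negative control.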

[17] = CCTE_Shafer_MEA_dev_spike_duration_mean: CCTE's Neural Network Formation Assay for Mean Spike Duration, Shafer Lab (AID 2284051);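 also: mean network spike duration pooled as area under curve over DIV 5 to 12 recordings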
Summary of the method: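 Rat cortical primary cultures, 48-well MEA (16 electrodes/well); compound from plating, renewed DIV 5, 9. Network spike duration (AxIS adaptive detector) recorded DIV 5/7/9/12, combined as trapezoidal AUC; loss direction vs DMSO.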

[18] = CCTE_Shafer_MEA_dev_network_spike_duration_std: CCTE's Neural Network Formation Assay for Standard Deviation of Network Spike Duration, Shafer Lab (AID 2284052);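 also: area under curve of spike duration SD across recording days 5 to 12; hits are decreases in network spike duration SD versus DMSO vehicle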
Summary of the method: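 Rat cortical cultures, 1.5 x 10^5 cells/well, exposed continuously from plating to DIV 12 with media/compound renewal at DIV 5, 9. Spontaneous activity recorded DIV 5/7/9/12, AxIS adaptive spike detector; AUC across days; negative direction vs DMSO.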

[19] = CCTE_Shafer_MEA_dev_per_network_spike_spike_number_mean: CCTE's Neural Network Formation Assay for Mean Number of Spikes in a Network Spike, Shafer Lab (AID 2284053)
Summary of the method: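 Rat cortical primary cultures on 48-well MEA; compound from day 0, re-dosed with full media change DIV 5, 9. Recorded DIV 5, 7, 9, 12; spikes in 0.05 s window at network-spike peak ÷ total network spikes; AUC; loss vs DMSO.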

[20] = CCTE_Shafer_MEA_dev_per_network_spike_spike_percent: CCTE's Neural Network Formation Assay for Percent of Spikes in a Network Spike, Shafer Lab (AID 2284054)
Summary of the method: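 Developing networks of rat cortical neurons are dosed at day 0 and recorded extracellularly four times up to day 12. The endpoint is the area under the curve of percent spikes in network spikes, fitted in the negative direction relative to DMSO.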

[21] = UKN5_HCS_SBAD2_cell_viability: Viability Assessment in the University of Konstanz (UKN) Leist Lab Neurite Outgrowth Assay in human iPSC-derived immature Dorsal Root Ganglia Neurons (UKN5) (AID 2284056)
Summary of the method: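 iPSC-derived immature peripheral neurons (SBAD2) seeded on Matrigel with CHIR99021, SU5402 and DAPT, dosed 1 h later for 24 h. Viability from Hoechst H-33342 and calcein-AM live staining, high-content imaging; bidirectional fit versus DMSO.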

[22] = CCTE_Shafer_MEA_dev_LDH: CCTE's Lactate Dehydrogenase Assay for Cytotoxicity in the Neural Network Formation Assay, Shafer Lab (AID 2284068; active = hit-call score of the fitted dose curve at least 0.9, where 1 is the maximum;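 also: exposure for twelve days from plating with re-dosing on DIV 5 and 9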)
Summary of the method: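 Rat cortical primary neurons, MEA culture; dosing day 0–12, full medium plus compound exchange DIV 5, 9. Read-out: LDH enzyme activity, spectrophotometric. DMSO = negative control/baseline; signal loss → cytotoxicity.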

[23] = UKN5_HCS_SBAD2_neurite_outgrowth: University of Konstanz (UKN) Leist Lab Neurite Outgrowth Assay in human iPSC-derived immature Dorsal Root Ganglia Neurons (UKN5) (AID 2284070); details: actives raise or lower the signal
Summary of the method: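 Neurite outgrowth is quantified as calcein-AM-labelled neurite area in human iPSC-derived peripheral neurons treated for 24 h, starting 1 h after plating in medium with CHIR99021 (1.5 uM), SU5402 (5 uM) and DAPT (5 uM).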

[24] = CCTE_Shafer_MEA_dev_mutual_information_norm: CCTE's Neural Network Formation Assay for Mutual Information Normalization, Shafer Lab (AID 2284091)
Summary of the method: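 Exposure of primary rat cortical neurons began at plating and ran to DIV 12, with full media and treatment renewal after DIV 5 and 9 recordings. Mutual information AUC (DIV 5–12) was analysed for loss versus DMSO.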

[25] = CCTE_Shafer_MEA_dev_correlation_coefficient_mean: CCTE's Neural Network Formation Assay for Mean Correlation Coefficient, Shafer Lab (AID 2284093)
Summary of the method: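 Rat cortical cultures, 1.5 x 10^5 cells/well, dosed from day 0 for 12 days. Spontaneous spikes recorded DIV 5/7/9/12; electrode-pair correlation coefficients averaged, AUC taken. Fit in loss direction vs DMSO.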

[26] = UKN2_HCS_IMR90_neural_migration: University of Konstanz (UKN) Leist Lab Neural Crest Cell Migration Assay in human induced IMR90 Pluripotent Stem Cells (UKN2) (AID 2284204); details: actives raise or lower the signal
Summary of the method: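 Using a 96-well stopper format with PLO/laminin/fibronectin coating, neural crest cells from iPSC migrate in cytokine-supplemented N2-S medium; after 24 h, chemicals are applied for a further 24 h, then cells are imaged after dye staining.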

[27] = UKN4_HCS_LUHMES_neurite_outgrowth: University of Konstanz (UKN) Leist Lab Neurite Outgrowth Assay in human LUHMES cells (UKN4) (AID 2284206); details: actives raise or lower the signal
Summary of the method: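 Neurite area in dopaminergic-model LUHMES neurons is measured by high-content imaging of calcein-AM after 24 h treatment starting shortly after day-2 replating; Hoechst staining tracks viability.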

Measured: outcome

CC(C)(C)NCC(O)c1cc(O)cc(O)c1 (configuration not stated)
inactive: [1] | [2] | [3] | [4] | [5] | [6] | [7] | [8] | [9] | [10] | [11] | [12] | [13] | [14] | [15] | [16] | [17] | [18] | [19] | [20] | [21] | [22] | [23] | [24] | [25] | [26] | [27]
